Sampled rows, rich in hits. Any-hit rate of the full collection: about 0.53%.
PrP 5UTR inh: inhibition of PrP 5' UTR reporter expression. cell-based PrP 5' UTR mRNA reporter, plate reader. inhibition, % (no concentration beside the values). 340,000 tested, 0.35% active; in the data active means inhibition above about 52%; further: 0 = median of the neutral control wells
TcdB inh: TcdB glycohydrolase inhibitors, primary screen, biochemical, single point, plate reader | Toxin B (Clostridioides difficile), P18177 | TcdB glycohydrolase enzymatic assay | inhibition, % at 9.99 µM | 350,000 tested, 0.24% active; in the data active means inhibition above about 10%
Y pestis TopoI: Yersinia pestis topoisomerase I inhibitors, primary screen, biochemical, cleavage product accumulation, plate reader, single point; DNA topoisomerase I (Yersinia pestis CO92); Y. pestis Topo-I cleavage product accumulation; activity, % at 10 µM; 360,000 tested, 0.064% active; in the data active means activity above about 50%, passing the limit was not always enough
Mtb BioA inh: M. tuberculosis BioA enzyme inhibitors, primary screen, biochemical, plate reader, single point, HTS | 7,8-diaminopelargonic acid synthase BioA (Mycobacterium tuberculosis) | inhibition, % at 9.99 µM | 360,000 tested, 0.096% active | purified M. tuberculosis BioA enzyme | AID 602481, 2012; in the data active means inhibition above about 40%
Active calls of the source: *; . = no result given; ! = a repeat was not active.

SMILES	PrP 5UTR inh	TcdB inh	Y pestis TopoI	Mtb BioA inh
Cc1ccc(F)cc1S(=O)(=O)N[C@@H]1CCN(Cc2cccc3[nH]ccc23)C1	.	-1	.	-2
O=C(Nc1ccc(N2CCOCC2)cc1N1CCOCC1)c1ccc(Cl)cc1	-12	-1	4	0
CC(=O)N(C)C[C@H]1Oc2cc(/C=C/c3ccccc3)ccc2S(=O)(=O)N([C@H](C)CO)C[C@H]1C	.	1	.	1
CSc1ccccc1NC(=O)COC(=O)c1ccccc1O	-21	0	0	.
CCOc1cc(/C=N/NC(=O)c2cccnc2)ccc1O	-12	3	9	41*
CC1(C)CC(=O)C(C=Nc2ccc(O)cc2)=C(O)C1	-14	32*	0	-2
COc1cc(/C=C/c2sc3ccccc3[n+]2CCCS(=O)(=O)[O-])ccc1O	-9	10*	6	.
O=C(CSc1nc2c(c(=O)n1-c1ccc(Cl)cc1)SCC2)N1CCCC1	-22	.	4	2
Cc1cc(C(=O)N2CCN(Cc3ccccc3)CC2)ccc1[N+](=O)[O-]	2	12*	1	1
Cc1ccc2c(Cl)c(C)c(N3CCCCC3)nc2n1	-13	.	50*	.
Cc1nnc(NC(=O)c2ccc(N3CCCC3=O)cc2)s1	-51	1	4	.
C[C@H](CO)N1C[C@H](C)[C@@H](CN(C)C(=O)C2CC2)Oc2cc(Br)ccc2S1(=O)=O	.	1	.	-1
COc1ccc(C2C(C#N)=C(N)SC(N)=C2C#N)cc1OC	-20	.	-4	43*
C[C@H](CO)N1C[C@H](C)[C@@H](CN(C)C(=O)Nc2ccc(C(F)(F)F)cc2)Oc2ccc(NC(=O)C3CCCCC3)cc2C1=O	-12	14*!	22	1
C[C@@H]1CN([C@@H](C)CO)C(=O)c2cc(NC(=O)c3ccccc3)ccc2O[C@@H](C)CCCCO[C@H]1CN(C)Cc1ccc(C(F)(F)F)cc1	.	0	.	-1
O=S(=O)(N[C@H]1CC[C@H](CCn2cc(C3CC3)nn2)O[C@H]1CO)c1ccc(Cl)cc1	.	2	.	-3
O=C(CSc1nnc(NC(=O)c2c(F)cccc2F)s1)Nc1ccccc1F	-20	3	-14	-1
CN(C)Cc1c(O)ccc2[nH]cnc12	-15	.	2	-2
COc1ccc(NC(=O)Nc2ccc3c(c2)C(=O)N([C@H](C)CO)C[C@@H](C)[C@@H](CN(C)Cc2ccc4c(c2)OCO4)OCCCC[C@@H](C)O3)cc1	.	2	.	0
CN(C)c1ccc2c(c1)[C@H]1C[C@H](CC(=O)N3CCCCC3)O[C@@H](CO)[C@H]1O2	.	-50	.	.
CN1C[C@@H]2[C@H](c3ccccc31)[C@H](CO)N2C(=O)CN1CCOCC1	.	-2	.	-3
COc1ccc(CC(=O)NNC(=S)NC(=O)c2cccnc2)cc1	-16	15*	-1	0
Cc1cccc(Cn2c(C(=O)OC(C)C)cc3c2ccn3C)c1	-7	.	54*	-1
COc1ccc(/C=C/c2cc(C(=O)O)c3ccccc3n2)cc1	71*	3	6	-1
CCC(=O)N1CC2(C1)[C@H](c1ccccc1)[C@@H](CO)N2CC1CCCC1	.	0	.	.
SMILES	PrP 5UTR inh	TcdB inh	Y pestis TopoI	Mtb BioA inh
C/C(=N\OCC(=O)Nc1nc2ccccc2s1)c1ccccc1	-25	10*	-3	.
Cn1c(=O)c2c(nc(N3CCOCC3)n2CCSc2ncccn2)n(C)c1=O	-4	17*	-3	-4
CCC(=O)NC(c1ccc(OC)cc1)c1cc(Cl)c2cccnc2c1O (configuration not stated)	35	1	24	.
Cc1cc(C(=O)NNc2ccc(C)c(C)c2)no1	-24	61*	-2	.
C[C@@H]1CN([C@@H](C)CO)C(=O)Cc2cc(NC(=O)Cc3cn(C)c4ccccc34)ccc2O[C@H]1CN(C)C(=O)Nc1cccc2ccccc12	.	0	.	2
CNC(=O)N(O)C1N(/N=C/c2ccc(SC)cc2)C(=S)SC1(C)C (configuration not stated)	-21	10*	5	-1
Cc1ccccc1-c1ccccc1[C@H]1[C@@H](C#N)N(C(=O)c2ccccc2)[C@@H]1CO	.	2	.	.
Cc1nn(C)c(C)c1N1C(=O)c2cccc3c(N)ccc(c23)C1=O	-22	.	-2	-233
CS(=O)(=O)Nc1ccc2c(c1)[C@H]1C[C@@H](CC(=O)N3CCOCC3)O[C@H](CO)[C@H]1O2	.	-3	.	-1
NC(=O)c1ccccc1NCC(=O)c1ccc(Cl)cc1	-8	1	57*	.
C[C@@H]1CN([C@@H](C)CO)C(=O)c2cc(C3=CCCC3)cnc2O[C@H]1CN(C)Cc1ccccc1C(=O)O	.	0	.	-1
CN1[C@@H]2c3ccc(/C=C/c4ccccc4)c(=O)n3C[C@@H]2[C@@H](CO)[C@@H]1C(=O)N1CCCCC1	.	1	.	0
O=C(O)c1ccc(-n2nnc3ccccc32)c([N+](=O)[O-])c1	-19	14*	3	0
CCOC(=O)c1ccc2ncc(-c3ccccc3)nc2c1	-103	25*	-3	.
Cc1ccc(-c2nc3ccc([N+](=O)[O-])cc3[nH]2)cc1	-20	12*	-14	.
O=C(Nc1ccc(N2CCOCC2)c(Cl)c1)c1ccc(Cl)cc1	-23	22*	1	3
